Binding signal data for seven sequences are collected here from PMC4081100, “A DNA-binding-site landscape and regulatory network analysis for NAC transcription factors in Arabidopsis thaliana”.

Test in all cases: universal protein binding microarray (PBM); transcription factors of Arabidopsis thaliana; high values mean tight binding
What all share (details): protein: recombinant; tags: GST; chain copies: 2; dsDNA, one strand shown

Experiment [1] deals with T1, GST-ANAC092(1-176) (Arabidopsis thaliana, UniProt Q9FKA0 1-176).
T1 sequence: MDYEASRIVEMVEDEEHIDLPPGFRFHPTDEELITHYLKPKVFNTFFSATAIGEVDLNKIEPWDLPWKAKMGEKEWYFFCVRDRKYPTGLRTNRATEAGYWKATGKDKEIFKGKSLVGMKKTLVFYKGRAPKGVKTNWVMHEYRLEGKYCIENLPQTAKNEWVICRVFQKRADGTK
In short, it runs like this:
(§1)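 GST-tagged NAC-domain, full-length or DNA-binding-domain proteins were induced in cells, with zinc acetate added for zinc-finger proteins. They were purified on glutathione–Sepharose 4B and quantified by A280 or anti-GST western blot. Each was applied at 200 to 500 nM final, in duplicate, to custom all-10-mer Agilent 4 × 180K arrays made double-stranded by primer extension, with gapped and ungapped 8-mers scored. Binding is the normalised enrichment score (E-score).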

Experiment [2] addresses GST-NTL6(1-168) (Arabidopsis thaliana, UniProt Q9SCK6 1-168). In a few lines: as §1
Experiment [3] has as its target T2, GST-ANAC019 NAC domain (Arabidopsis thaliana, UniProt Q9C932 14-162).
T2 sequence: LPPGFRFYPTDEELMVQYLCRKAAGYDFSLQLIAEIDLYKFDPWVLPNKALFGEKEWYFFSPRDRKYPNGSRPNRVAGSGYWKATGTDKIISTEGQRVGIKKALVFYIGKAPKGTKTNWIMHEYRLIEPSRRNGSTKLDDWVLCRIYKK
In short, it runs like this: as §1

In experiment [4] the target is T3, GST-ANAC055(1-171) (Arabidopsis thaliana, UniProt Q9LDY8 1-171).
T3 sequence: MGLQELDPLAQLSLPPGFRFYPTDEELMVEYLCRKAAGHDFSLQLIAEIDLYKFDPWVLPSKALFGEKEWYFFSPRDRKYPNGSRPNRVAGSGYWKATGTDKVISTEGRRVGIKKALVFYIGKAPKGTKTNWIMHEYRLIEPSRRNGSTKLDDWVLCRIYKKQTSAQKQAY
In short, it runs like this: as §1

The target of experiment [5] is T4, GST-ATAF1 NAC domain (Arabidopsis thaliana, UniProt Q39013 7-158).
T4 sequence: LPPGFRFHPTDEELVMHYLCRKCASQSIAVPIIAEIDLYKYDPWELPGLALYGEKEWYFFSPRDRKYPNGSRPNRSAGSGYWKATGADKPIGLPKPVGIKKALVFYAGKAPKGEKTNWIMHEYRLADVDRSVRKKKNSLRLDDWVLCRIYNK
In a few lines: as §1

The target in experiment [6] is T5, GST-ANAC092(1-285) full length (Arabidopsis thaliana, UniProt Q9FKA0 1-285).
T5 sequence: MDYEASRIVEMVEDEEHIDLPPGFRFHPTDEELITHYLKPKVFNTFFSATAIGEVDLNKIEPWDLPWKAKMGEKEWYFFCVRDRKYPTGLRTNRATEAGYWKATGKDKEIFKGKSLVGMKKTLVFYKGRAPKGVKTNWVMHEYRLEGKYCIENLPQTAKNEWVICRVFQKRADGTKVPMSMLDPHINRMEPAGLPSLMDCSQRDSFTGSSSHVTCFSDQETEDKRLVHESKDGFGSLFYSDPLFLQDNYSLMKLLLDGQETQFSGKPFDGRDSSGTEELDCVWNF
In short, it runs like this: as §1

For experiment [7], the target named is T6, GST-NAP(1-166) (Arabidopsis thaliana, UniProt O49255 1-166).
T6 sequence: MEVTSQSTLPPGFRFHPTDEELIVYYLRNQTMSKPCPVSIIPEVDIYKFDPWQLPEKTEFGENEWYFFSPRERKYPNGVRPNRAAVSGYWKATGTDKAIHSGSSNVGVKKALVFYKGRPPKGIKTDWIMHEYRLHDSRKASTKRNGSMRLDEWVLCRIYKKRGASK
In short, it runs like this: as §1

The target in experiment [8] is T7, GST-NST2(1-184) (Arabidopsis thaliana, UniProt Q9M274 1-184).
T7 sequence: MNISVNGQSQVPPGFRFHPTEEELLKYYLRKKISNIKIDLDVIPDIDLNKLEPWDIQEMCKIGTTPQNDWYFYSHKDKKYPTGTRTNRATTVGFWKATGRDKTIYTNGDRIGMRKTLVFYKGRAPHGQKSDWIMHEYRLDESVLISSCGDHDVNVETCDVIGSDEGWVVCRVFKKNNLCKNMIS
In a few lines: as §1

In experiment [9] the target is T8, GST-NTL8 NAC domain (Arabidopsis thaliana, UniProt Q9XIN7 14-156).
T8 sequence: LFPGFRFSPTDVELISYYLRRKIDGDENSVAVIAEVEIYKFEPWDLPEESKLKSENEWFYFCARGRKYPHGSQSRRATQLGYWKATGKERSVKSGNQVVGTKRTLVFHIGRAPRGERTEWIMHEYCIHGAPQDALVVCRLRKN
In a few lines:
as §1

Experiment [10] has as its target T9, GST-SND1(1-203) (Arabidopsis thaliana, UniProt Q9LPI7 1-203).
T9 sequence: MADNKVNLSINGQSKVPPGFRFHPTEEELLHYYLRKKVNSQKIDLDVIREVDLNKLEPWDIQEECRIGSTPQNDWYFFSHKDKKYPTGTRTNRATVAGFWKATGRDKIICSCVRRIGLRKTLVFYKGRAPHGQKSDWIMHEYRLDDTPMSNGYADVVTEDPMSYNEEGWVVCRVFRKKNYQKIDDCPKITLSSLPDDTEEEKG
In short, it runs like this: as §1

The target of experiment [11] is T10, GST-VND3 NAC domain (Arabidopsis thaliana, UniProt Q9FH59 12-162).
T10 sequence: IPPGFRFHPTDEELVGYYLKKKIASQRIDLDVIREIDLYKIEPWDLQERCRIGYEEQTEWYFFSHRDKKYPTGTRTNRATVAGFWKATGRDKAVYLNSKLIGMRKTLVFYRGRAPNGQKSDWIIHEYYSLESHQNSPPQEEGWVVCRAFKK
In short, it runs like this: as §1

Experiment [12] concerns the target T11, GST-VND7 NAC domain (Arabidopsis thaliana, UniProt Q9C8W9 9-158).
T11 sequence: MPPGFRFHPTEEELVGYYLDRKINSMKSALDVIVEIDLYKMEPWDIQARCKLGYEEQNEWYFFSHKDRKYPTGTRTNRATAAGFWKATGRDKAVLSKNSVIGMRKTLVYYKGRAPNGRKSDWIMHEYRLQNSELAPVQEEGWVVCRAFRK
In a few lines:
as §1

Chain of GST-NTL6(1-168) (Q9SCK6 1-168): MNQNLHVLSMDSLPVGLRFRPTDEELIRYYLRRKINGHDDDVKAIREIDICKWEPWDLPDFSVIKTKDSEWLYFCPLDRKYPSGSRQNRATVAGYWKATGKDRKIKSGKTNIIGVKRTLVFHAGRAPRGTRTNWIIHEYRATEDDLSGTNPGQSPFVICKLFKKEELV

Take CTTAAGTA: the binding signal came to 0.154 E-score in [1]; 0.416 E-score in experiment [2]; 0.0907 E-score in experiment [3]; 0.178 E-score in experiment [4]; 0.207 E-score in experiment [5]; 0.198 E-score in experiment [6]. For the same sequence, the binding signal in experiment [7] was determined as 0.0567 E-score; in experiment [8], 0.207 E-score; in experiment [9], 0.264 E-score; in [10], 0.267 E-score; in experiment [11], 0.218 E-score; in experiment [12], 0.182 E-score.

On to ATACGCAA, for which the binding signal worked out at 0.485 E-score in experiment [1]; 0.0867 E-score in experiment [2]; 0.429 E-score in experiment [3]; 0.397 E-score in [4]; 0.336 E-score in experiment [5]; 0.487 E-score in experiment [6]. The binding signal in [7] was 0.459 E-score; in experiment [8], 0.406 E-score; in experiment [9], 0.172 E-score; in experiment [10], 0.462 E-score; in experiment [11], 0.435 E-score; in [12], 0.433 E-score.

Take CTTACTTC: the binding signal in experiment [1] worked out at 0.272 E-score; in [2], 0.413 E-score; in experiment [3], 0.227 E-score; in [4], 0.191 E-score; in experiment [5], 0.209 E-score; in [6], 0.325 E-score. The binding signal in experiment [8] amounted to 0.267 E-score; in experiment [9], 0.4 E-score; in [10], 0.387 E-score; in experiment [11], 0.209 E-score; in [12], 0.23 E-score.

As for ACGTTACT, the binding signal in experiment [1] was 0.435 E-score; in [2], 0.0863 E-score; in experiment [3], 0.287 E-score; in experiment [4] it was 0.155 E-score; in [5], 0.282 E-score; in [6], 0.439 E-score. Moreover, the binding signal is 0.249 E-score in [7]; 0.268 E-score in experiment [8]; 0.233 E-score in experiment [9]; 0.434 E-score in experiment [10]; 0.259 E-score in experiment [11]; 0.326 E-score in [12].

For ACGTTTTC, the binding signal in experiment [1] stood at 0.382 E-score; in experiment [2], 0.196 E-score; in experiment [3] it was 0.248 E-score; in experiment [4] it was 0.304 E-score; in experiment [5] it was 0.336 E-score; in experiment [6] it was 0.401 E-score. In addition, the binding signal in experiment [7] came out at 0.29 E-score; in [8], 0.32 E-score; in experiment [9], 0.225 E-score; in experiment [10] it was 0.322 E-score; in experiment [11] it was 0.303 E-score; in [12] it was 0.327 E-score.

Regarding AGAAGGAA, the binding signal in experiment [1] was 0.192 E-score; in experiment [2] it was 0.417 E-score; in [3] it was 0.0646 E-score; in experiment [4], 0.117 E-score; in experiment [5], 0.149 E-score; in experiment [6], 0.156 E-score. For the same sequence, the binding signal was found to be 0.177 E-score in experiment [8]; 0.379 E-score in experiment [9]; 0.157 E-score in experiment [10]; 0.0779 E-score in experiment [11]; 0.0759 E-score in experiment [12].

For the sequence TAAGTTAA, the binding signal in experiment [1] came out at 0.191 E-score; in [2] it was 0.418 E-score; in [3] it was 0.132 E-score; in experiment [4], 0.0747 E-score; in experiment [5], 0.157 E-score; in [6], 0.3 E-score. For the same sequence, the binding signal in experiment [8] was found to be 0.184 E-score; in [10] it was 0.297 E-score; in experiment [11] it was 0.188 E-score; in experiment [12] it was 0.0557 E-score.
